In PubChem BioAssay AID1851 (National Center for Advancing Translational Sciences (NCATS), 2009):
Out of some 16,000 compounds screened, about 2,600 (16%) were called active. Not shown: some 20% with an inconclusive outcome. Not all results are given here. A number with no mark means an inactive call. The call rests on the fitted dose curve; in most records, active means well fitted curve in the direction sought with a large enough effect; inconclusive means small, poorly fitted or top-dose-only effect, or effect the other way; inactive means no such curve, though single readings can be large or run the other way.

molecular target: Cytochrome P450 2D6 (Homo sapiens) (UniProt P10635); test: Cytochrome panel assay with activity outcomes; details: recombinant CYP, pro-luciferin dealkylation, luminescence, p450-cyp2d6; series mostly up to 57.1 µM; activity, negative = inhibition: at the top concentration
Sequence (P10635 whole entry, looked up): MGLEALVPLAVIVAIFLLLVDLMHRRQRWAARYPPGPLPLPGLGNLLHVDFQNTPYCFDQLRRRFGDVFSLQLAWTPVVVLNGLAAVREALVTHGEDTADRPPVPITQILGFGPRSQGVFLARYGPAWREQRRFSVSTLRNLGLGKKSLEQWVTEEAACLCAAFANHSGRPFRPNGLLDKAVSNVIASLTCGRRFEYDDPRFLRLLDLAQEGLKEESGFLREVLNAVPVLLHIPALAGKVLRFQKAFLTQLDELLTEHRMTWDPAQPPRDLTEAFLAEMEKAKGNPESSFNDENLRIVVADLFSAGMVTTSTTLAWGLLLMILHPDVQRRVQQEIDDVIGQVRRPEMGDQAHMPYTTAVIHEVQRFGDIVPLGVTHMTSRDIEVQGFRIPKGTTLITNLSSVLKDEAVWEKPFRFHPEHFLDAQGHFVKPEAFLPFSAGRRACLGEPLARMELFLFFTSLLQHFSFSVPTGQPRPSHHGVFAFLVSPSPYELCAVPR
On the % scale 0 is the no-effect control and ±100 the full control effect.

SMILES	AC50	activity, negative = inhibition
COc1ccccc1-c1nc(NCc2cccs2)c2ccccc2n1	1 µM (active)	–
CCc1c(O)nc2sc3ccccc3n2c1=O	–	-4.92%
CN(C)c1ccc(-c2nc(N(C)C)c3ccccc3n2)cc1	7.94 µM (active)	–
CC(C)(C)N1C(=O)[C@H]2[C@@H]3[C@H](O)C=CC(=O)[C@H]3CC[C@H]2C1=O	–	7.58% [at 11.4 µM]
Cc1ccc(C(CC(N)=O)c2ccco2)cc1 (centres undefined)	–	1.48%
Cc1ccc(C)c(-n2c(Cc3cc(=O)[nH]c(=O)[nH]3)nnc2SCC(=O)NCC2CCCO2)c1 (centres undefined)	–	5.39%
CC(C)CN1CC2(CCN(C(=O)c3cccc(F)c3)CC2)C1	–	7.2%
CC(C)Oc1ccc(C(=O)Nc2ccc(NC(=O)c3ccco3)c(Cl)c2)cc1	–	-23.4%
CC1=NNC(=S)NCCCN2CCN(CCCNC(=S)NN=C(C)C=NNC(=S)NCCCN3CCN(CCCNC(=S)NN=C1)CC3)CC2	–	-0.261% [at 11.4 µM]
O=c1c(-c2cc(F)cc(F)c2)nc2cnc(N3CCNCC3)nc2n1Cc1cccs1	–	-1.74%
CCCC[C@H](CC)CN=C(N)NC(N)=NCCCCCCN=C(N)NC(N)=NC[C@@H](CC)CCCC	3.16 µM (active)	–
Cc1nc(SCC(=O)c2ccc(Cl)s2)c2oc3ccccc3c2n1	–	15.2%
CCOC(=O)C(C)Sc1nnc(CNC(=O)c2ccc(OC)cc2)n1C1CCCCC1 (centres undefined)	–	-5.97%
Cn1c(=S)c2[nH]c(SCCCc3ccccc3)nc2n(C)c1=O	–	-0.099% [at 11.4 µM]
CN(C)CCCN1c2ccc(O)cc2Sc2ccc(Cl)cc21	0.126 µM (active)	–
O=C(O)c1ccc(C(=O)c2ccccc2)c(C(=O)O)c1	–	14.9% [at 11.4 µM]
COc1cc(CNn2nnnc2N)ccc1OCc1c(Cl)cccc1Cl	–	0.965%
COc1ccc(NC(=O)N2CCCC3(CCN(C(=O)c4ccco4)CC3)C2)cc1	–	1.44%
Cn1c(=O)c(-c2ccc(F)c(F)c2)nc2cncnc21	–	-1.7%
c1ccc(CCN2CCN=C2Cc2ccccc2)cc1	0.126 µM (active)	–
N[C@H](C(=O)O)C1[C@H](C(=O)O)[C@H]1C(=O)O (some centres undefined)	7.94 µM (active)	–
O=C(O)CSCCc1ccccc1	–	-0.751% [at 11.4 µM]
Cc1nc(C(=O)Nc2cccc(Cl)c2Cl)nn1-c1cc(OC(C)C)c(Cl)cc1Cl	–	10.4%
C[N+]1(C)C[C@@H](O)C[C@@H]1C(=O)[O-]	–	3.69% [at 25.6 µM]
CCOC(=O)c1cnc(SCCc2ccccc2)nc1N	2 µM (active)	–

SMILES	AC50	activity, negative = inhibition
O=C(c1coc(=O)c2ccccc12)N1CCN(Cc2ccccc2)CC1	–	-9.79%
Cn1c(=O)n(-c2ccc(Cl)cc2)c(=O)c2c3c(sc21)COC(C)(C)C3	–	7.91%
O=S(=O)(c1ccccc1S(=O)(=O)N1CCCCC1)N1CCCCC1	–	-8.09%
CCOC(=O)N1N=C(c2ccccc2)CC1(O)C(F)(F)F (centres undefined)	–	3.62%
N#C[C@H](Cc1ccc(O)cc1)c1ccc(O)cc1	–	-1.28%
COc1cc2c(cc1OC)C(C(=O)N1CCN(c3ccccn3)CC1)C(c1cccs1)N(C)C2=O (centres undefined)	–	-6.69%
COc1ccccc1CN1CCC2(CC1)CCN(S(=O)(=O)c1ccccc1)CC2	0.158 µM (active)	–
Cn1c(=O)c2[nH]c(CCS)nc2n(C)c1=O	–	4.9% [at 11.4 µM]
O=C(c1csnn1)N1CCC2(CC1)CN(c1ccccn1)C2	12.6 µM (active)	–
COc1cc(N)c(Cl)cc1C(=O)CCC1CCN(CCNS(C)(=O)=O)CC1	12.6 µM (active)	–
CC(C)CN=C(N)N=C(N)N	–	7.41% [at 11.4 µM]
Cc1ccc(-c2nnc(-c3ccc4ccccc4c3)o2)cc1	–	3.58% [at 11.4 µM]
c1ccc(-c2nc(NCCCn3ccnc3)c3oc4ccccc4c3n2)cc1	2 µM (active)	–
Cc1ccc(S(=O)(=O)O[C@@H]2[C@H]([C@@H]3COC(C)(C)O3)O[C@H]3OC(C)(C)O[C@@H]32)cc1	–	5.58% [at 11.4 µM]
O=C1/C(=C\c2ccc(Br)o2)SC(=Nc2ccccc2)N1c1ccccc1	–	-10%
CCCCCC1=C2CNC(CC(C)C)(C(=O)OC)C=C2C(C)C1=O (centres undefined)	5.01 µM (active)	–
Cc1ccc(-n2c3c(c(=O)[nH]c2=O)C(C(F)(F)F)(C(F)(F)F)NC(=O)N3)cc1	–	-1.45%
Cc1ccc(N=C/C(C(=O)C(F)(F)F)=C(\O)c2cccs2)cc1	–	-11%
c1ccc(-c2noc(-c3ccc4ccccc4c3)n2)cc1	–	-26.1%
Nc1nc(-c2ccc3ccccc3c2)cc(-c2cc(-c3ccc4ccccc4c3)nc(N)n2)n1	–	1.49% [at 11.4 µM]
COc1ccc(S(=O)(=O)N(C)CC(=O)NCc2ccco2)cc1	–	-21.7%
CC(C)CN1CCCC2(CCN(C(=O)c3cccn3C)CC2)C1	–	-12%
Cc1cc2c(nc1C)CCCN2CC(O)CN1CCCc2nc(C)c(C)cc21	–	-7.07% [at 11.4 µM]
CC(C)NC(=O)N1CCC2(CC1)CCN(S(C)(=O)=O)CC2	15.8 µM (active)	–
O=C(O)CC[C@@H](C(=O)O)N1C(=O)[C@@H]2[C@@H]3CC[C@H](C3)[C@@H]2C1=O	–	13.3% [at 11.4 µM]

SMILES	AC50	activity, negative = inhibition
C[C@@H]1O[C@@H](O)[C@@H](O)[C@H](O)[C@H]1O	–	-0.841% [at 11.4 µM]
c1ccc(SCc2nc3ccccc3[nH]2)cc1	10 µM (active)	–
CC(=O)[C@H]1CC[C@@H]2[C@H]3CC=C4C[C@@H](O)CC[C@]4(C)[C@H]3CC[C@]12C	–	13.6% [at 25.6 µM]
CC1(O)CC(=O)N(c2ccccc2)O1 (centres undefined)	–	0.119%
CO[C@H]1COC(=O)C/C=C\[C@@H](C)COC(=O)[C@H]2CCCN2C(=O)C/C=C\[C@H]1C	–	-1.87% [at 11.4 µM]
C[C@@H]1O[C@H](O[C@@H]2[C@H](C)O[C@H](O[C@@H]3[C@H](C)O[C@H](O[C@H]4CC[C@]5(C)[C@@H](CC[C@@H]6[C@H]5C[C@@H](O)[C@]5(C)[C@@H](C7=CC(=O)OC7)CC[C@]65O)C4)C[C@@H]3O)C[C@@H]2O)C[C@H](O)[C@@H]1O	–	4.5% [at 25.6 µM]
Cc1ccc(OCCCC(=O)N2CCOCC2)cc1	–	3.91%
CC1CCCC(NC(=O)C2CCN(S(=O)(=O)N3CCOCC3)CC2)C1C (centres undefined)	inactive	–
O=C(CCCn1c(=S)[nH]c2ccc(Br)cc2c1=O)NCC1CCCO1 (centres undefined)	–	-8.4%
CC(=O)OC[C@@H]1O[C@@H](O/N=C2/C[C@@H](O)[C@@H](O)[C@@H]3[C@@H]4C(=O)N(c5cccc(Oc6ccccc6)c5)C(=O)[C@H]4CC[C@H]23)[C@H](OC(C)=O)[C@H](OC(C)=O)[C@@H]1OC(C)=O	–	0.346% [at 11.4 µM]
O=C(CNC(=O)c1ccco1)OC(C(=O)c1ccccc1)c1ccccc1 (centres undefined)	–	-7.29%
O=C(Nc1cccc(F)c1)N1CCC2(CC1)CCN(C(=O)c1ccco1)CC2	–	-5.21%
CC(C)(C)CC(=O)NC(=S)N1CCCCCC1	–	6.83%
CCn1nnnc1SCC(=O)NC1CCCC1	–	-28.2%
COc1ccc([N+](=O)[O-])cc1COc1ccc2c(-c3ccccc3)cc(=O)oc2c1	–	-23.6%
CO[C@H]1[C@H](O[C@H]2O[C@@H](C)[C@@H](O[C@@H]3C[C@](C)(O)[C@H](OC(=O)CC(C)C)[C@H](C)O3)[C@@H](N(C)C)[C@@H]2O)[C@@H](CC=O)C[C@@H](C)[C@@H](O)/C=C\C=C/C[C@@H](C)OC(=O)C[C@H]1OC(C)=O	–	3.01% [at 25.6 µM]
C[C@@]12CC(=O)[C@@H]3[C@@H](CCC4=CC(=O)CC[C@]43C)[C@@H]1CC=C2CC(=O)O	–	17.8% [at 11.4 µM]
COc1ccc(-n2c(C)n[nH]c2=O)cc1OC	–	6.47%
CCSc1ncnc2c1sc1nc(-c3ccco3)c3c(c12)CC(C)(C)OC3	–	-3.51%
N[C@@H]1[C@@H]2[C@@H]3C[C@H]4N(CC[C@@]14C(=O)C(=O)O)CC3=CCO[C@@H]2CC(=O)O	–	-4.74% [at 11.4 µM]
O=C(O)CC12C[C@H]3C[C@@H](CC(O)(C3)C1)C2	–	1.29% [at 11.4 µM]
O=c1oc2cc(N=Cc3ccc4c(c3)OCO4)ccc2c2ccccc12	–	4.96% [at 11.4 µM]
O=c1c(CCc2ccccc2)nc2cncnc2n1Cc1ccccc1Cl	–	-18.3%
CCCCSCc1nc2nc(Cl)c(Cl)nc2[nH]1	–	-12.2% [at 11.4 µM]
